Results filed as inconclusive are left out. A call without a number means that no potency is given here. A number with no mark means an inactive call. Calls of active or inactive are those of the source. Unless noted, the call rests on the fitted dose curve; in most records, active means well fitted curve in the direction sought with a large enough effect in the repeat runs; inconclusive means weak or mixed curves; inactive means no such curve, though single readings can be large; an effect the other way counts as inactive or inconclusive.
Tests used:
[1] = qHTS assay to identify small molecule agonists of the vitamin D receptor (VDR) signaling pathway - cell viability counter screen (AID 743224); further: nearly all actives have a fitted effect of over 50% in size
Summary of the method: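 VDR-bla cells, 4 h after plating, exposed to compounds for 16 h at 37C; viability then read in the same wells as CellTiter-Glo luminescence after 30 min at room temperature, following the bla FRET read.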

[2] = qHTS assay to identify small molecule antagonists of the vitamin D receptor (VDR) signaling pathway - cell viability counter screen (AID 743225); further: nearly all actives have a fitted effect of over 50% in size
Summary of the method: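 In this counter screen, VDR-bla HEK 293T cells receive test compound plus 3 nM final calcitriol for 16 h at 37C. Room-temperature steps of 2 h with the beta-lactamase substrate, then 30 min with CellTiter-Glo, precede the luminescence read.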

[3] = qHTS assay to identify small molecule agonists of the NFkB signaling pathway - cell viability counter screen (AID 1159515; calls by dose curve; further: nearly all actives have a fitted effect of over 55% in size)
Summary of the method: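 NFkB-bla ME-180 cells, 2,000/well, plated overnight at 37 C; compound added for 5 hr at 37 C. Viability read in the same wells as the bla reporter, by CellTiter-Glo luminescence after 30 min at room temperature.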

[4] = qHTS assay to identify small molecule agonists of the endoplasmic reticulum stress response signaling pathway (AID 1159516; active means well fitted activation curve with a large enough effect in the signal ratio in the repeat runs, not every such curve was filed as active; the % refers to the signal ratio)
Summary of the method: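 CellSensor ESRE-bla HeLa cells, 1,500 per well, plated overnight, then exposed to compounds for 5 hr at 37 C. Beta-lactamase reporter read with LiveBLAzer B/G FRET substrate after 2 hr at room temperature, 405 nm excitation, 460 and 530 nm emission.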

[5] = qHTS assay to identify small molecule agonists of the endoplasmic reticulum stress response signaling pathway - cell viability counter screen (AID 1159517; calls by dose curve;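 further: HeLa cells carrying an ER stress response element beta-lactamase reporter; nearly all actives have a fitted effect of over 50% in size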)
Summary of the method: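 Cells, HeLa ESRE-bla; density, 1,500/well; dosing, 5 hr at 37 C, 5% CO2; readout, CellTiter-Glo luminescence after 30 min RT.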

[6] = qHTS assay to identify small molecule antagonists of the retinoid-related orphan receptor gamma (ROR-gamma) signaling pathway - cell viability counter screen (AID 1159520); further: nearly all actives have a fitted effect of over 50% in size
Summary of the method: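 Cytotoxicity was read from cellular ATP (CellTiter-Glo luminescence) after 16 hr at 37 C with 1 uM doxycycline induction. The inducer was added 2 hr after compound transfer to Tet-on ROR gamma CHO cells.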

[7] = biological target: Nuclear receptor ROR-gamma (Homo sapiens) (UniProt P51449); experiment: qHTS assay to identify small molecule antagonists of the retinoid-related orphan receptor gamma (ROR-gamma) signaling pathway (AID 1159521)
Summary of the method: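 Screening format: cell-based luciferase reporter in CHO cells with doxycycline-inducible RORγ. Compound pre-exposure lasts 2 h, doxycycline is 1 uM final, induction runs 16 h at 37 C, and ONE-Glo luminescence is read.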

[8] = qHTS assay to identify small molecule agonists of the AP-1 signaling pathway - cell viability counter screen (AID 1159525; calls by dose curve; further: nearly all actives have a fitted effect of over 55% in size)
Summary of the method: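 Luminescent ATP readout (Cell Titer Glo, 30 min RT), normalised to DMSO and tetra n-octyl ammonium bromide controls. Cells were ME-180 AP-1-bla in 0.5% dialyzed FBS Opti-MEM, with a 5 h, 37 °C compound exposure.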

[9] = qHTS assay to identify small molecule agonists of the AP-1 signaling pathway (AID 1159526; calls by dose curve)
[10] = biological target: Retinoic acid receptor RXR-alpha (Homo sapiens) (UniProt P19793); experiment: qHTS assay to identify small molecule agonists of the RXR signaling pathway (AID 1159527; calls by dose curve; further: nearly all actives have a fitted effect of over 35% in size)
Sequence of Retinoic acid receptor RXR-alpha (Homo sapiens) (P19793 whole entry, looked up): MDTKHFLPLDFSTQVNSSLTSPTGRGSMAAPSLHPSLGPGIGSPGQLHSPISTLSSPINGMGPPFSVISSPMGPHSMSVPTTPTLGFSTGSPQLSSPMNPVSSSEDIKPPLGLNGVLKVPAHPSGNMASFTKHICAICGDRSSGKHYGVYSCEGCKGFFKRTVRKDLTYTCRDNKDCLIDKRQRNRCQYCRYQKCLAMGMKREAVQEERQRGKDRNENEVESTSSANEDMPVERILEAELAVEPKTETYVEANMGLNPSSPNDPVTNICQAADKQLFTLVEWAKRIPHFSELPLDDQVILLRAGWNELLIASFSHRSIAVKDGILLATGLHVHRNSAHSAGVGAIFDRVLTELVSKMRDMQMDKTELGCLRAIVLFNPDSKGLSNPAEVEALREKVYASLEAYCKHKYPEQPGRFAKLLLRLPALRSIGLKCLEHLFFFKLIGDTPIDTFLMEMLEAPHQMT
Summary of the method: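 Fluorescence ratio readout (460 vs 530 nm) from GeneBLAzer RXR-alpha HEK 293T cells after 16 hr compound treatment; cells seeded 5 hr beforehand in low-serum, charcoal-stripped medium.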

[11] = qHTS assay to identify small molecule agonists of the RXR signaling pathway - cell viability counter screen (AID 1159529)
Summary of the method: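 Viability read-out for the RXR-alpha agonist qHTS: luminescent CellTiter-Glo signal after 30 min at RT. HEK 293T bla reporter cells, 2% charcoal-stripped FBS, 16 hr compound incubation; tetraoctyl ammonium bromide as cytotoxic control.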

[12] = qHTS assay to identify small molecule antagonists of the retinoid acid receptor (RAR) signaling pathway - cell viability counter screen (AID 1159551); further: nearly all actives have a fitted effect of over 35% in size
Summary of the method: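 C3RL4 RARE-luciferase cells, 1,000/well, incubated overnight, then dosed with compound plus 1 uM retinol (final). After 6 hr at 37 C, viability read by CellTiter-Glo ATP luminescence following 30 min at room temperature.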

[13] = qHTS assay to identify small molecule antagonists of the retinoic acid receptor (RAR) signaling pathway (AID 1159552; further: nearly all actives have a fitted effect of over 50% in size)
Summary of the method: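 Using a RARE-driven luciferase construct in C3RL4 cells, retinol at 1 uM final provided the agonist stimulus while compounds were co-applied. After 6 hours at 37 C, luminescence was recorded to flag inhibitors of retinol signaling.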

[14] = qHTS assay to identify small molecule agonists of the retinoic acid receptor (RAR) signaling pathway (AID 1159553); conditions: C3RL4 RARE luciferase reporter, agonist, 6 h; activation: at 73.3 µM (top of the series)
Summary of the method: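 C3RL4 RARE-luciferase cells were seeded at 1,000/well and grown overnight at 37 C, then exposed to compounds for 6 hr at 37 C, 5% CO2. Luciferase reagent was added and luminescence was read after 30 min at room temperature.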

[15] = qHTS assay to identify small molecule antagonists of the estrogen related receptor (ERR) signaling pathway from Tox21 library - cell viability counter screen (AID 1224834); further: nearly all actives have a fitted effect of over 30% in size
Summary of the method: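 ERR reporter cells, 2,000 per well, rested 6 h, then exposed to compound in DMSO for 17.5 hours at 37 C. Viability read as fluorescence after 30 min with CellTiter-Fluor.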

[16] = biological target: Luciferin 4-monooxygenase (Photinus pyralis) (UniProt P08659); experiment: qHTS assay to identify small molecule inhibitors of firefly luciferase (AID 1224835); further: nearly all actives have a fitted effect of over 25% in size; further: potency means the concentration at half of the fitted maximal effect
Sequence of Luciferin 4-monooxygenase (Photinus pyralis) (P08659 whole entry, looked up): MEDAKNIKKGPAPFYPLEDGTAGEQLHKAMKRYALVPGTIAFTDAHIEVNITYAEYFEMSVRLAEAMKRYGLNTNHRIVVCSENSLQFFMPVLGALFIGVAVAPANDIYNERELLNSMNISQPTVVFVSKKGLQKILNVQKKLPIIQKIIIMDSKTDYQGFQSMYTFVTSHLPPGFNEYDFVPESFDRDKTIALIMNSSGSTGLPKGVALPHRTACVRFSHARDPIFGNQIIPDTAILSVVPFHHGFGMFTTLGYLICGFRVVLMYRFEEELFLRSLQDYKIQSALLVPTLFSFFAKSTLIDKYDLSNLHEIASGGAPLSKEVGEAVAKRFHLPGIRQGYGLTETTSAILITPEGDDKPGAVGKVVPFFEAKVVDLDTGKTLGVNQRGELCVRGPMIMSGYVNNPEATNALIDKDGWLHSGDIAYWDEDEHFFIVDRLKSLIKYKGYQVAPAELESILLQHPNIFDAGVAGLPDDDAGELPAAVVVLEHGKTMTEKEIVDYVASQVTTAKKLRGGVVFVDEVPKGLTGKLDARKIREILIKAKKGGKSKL
Summary of the method: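 Inhibition of purified Photinus luciferase is measured by luminescence. Substrate levels (D-luciferin, ATP) sit at their KM values. Each compound is tested in a concentration series.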

[17] = qHTS assay to identify small molecule agonists of the constitutive androstane receptor (CAR) signaling pathway - cell viability counter screen (AID 1224836); further: nearly all actives have a fitted effect of over 45% in size
Summary of the method: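 Multiplexed viability check: HepG2-CYP2B6-hCAR cells, 15-point compound dosing, 0.75 uM PK11195 final, 23 h at 37 C, CellTiter-Fluor fluorescence.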

[18] = qHTS assay to identify small molecule antagonists of the constitutive androstane receptor (CAR) signaling pathway - cell viability counter screen (AID 1224837); further: nearly all actives have a fitted effect of over 45% in size
Summary of the method: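 HepG2 cells stably carrying hCAR and CYP2B6-2.2kb reporter, stimulated with 50 nM CITCO and compounds at 15 concentrations for 23 h at 37 C. Viability measured by CellTiter-Fluor fluorescence.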

C/C=C(\C)C(=O)OCC/C=C\CC
outcome [1]: inactive
outcome [2]: inactive
outcome [3]: inactive
outcome [4]: inactive
outcome [5]: inactive
outcome [6]: inactive
outcome [7]: inactive
outcome [8]: inactive
outcome [9]: inactive
Potency [10]: inactive
outcome [11]: inactive
outcome [12]: inactive
Potency [13]: inactive
Potency [14]: inactive
Potency [15]: inactive
Potency [16]: 35.6 µM (active)
outcome [17]: inactive
Potency [18]: inactive

O=C(O)Cc1cccc(-c2cc(CCCCCCc3ccc(O[C@H]4O[C@H](CO)[C@@H](O)[C@H](O)[C@@H]4O)c(-c4cccc(CC(=O)O)c4)c3)ccc2O[C@H]2O[C@H](CO)[C@@H](O)[C@H](O)[C@@H]2O)c1
activity change, negative = cytotoxicity [1]: -3.17% [at 0.55 µM]
viability change, negative = cytotoxic [2]: 5.12% [at 0.628 µM]
activity, negative = cytotoxic [3]: 0.959% [at 0.628 µM]
activation [4]: 1.35% [at 0.628 µM]
activity change, negative = cytotoxicity [5]: 4.41% [at 0.628 µM]
activity, negative = cytotoxicity [6]: 0.991% [at 0.349 µM]
activity change, negative = inhibition [7]: -17.6% [at 0.35 µM]
viability change, negative = cytotoxic [8]: 1.08% [at 0.29 µM]
activation [9]: -4.69% [at 0.29 µM]
activation [10]: 6.74% [at 0.29 µM]
activity change, negative = cytotoxicity [11]: 12.1% [at 0.29 µM]
activity change, negative = cytotoxicity [12]: -1.44% [at 0.349 µM]
activity, negative = inhibition [13]: -0.764% [at 0.349 µM]
activation [14]: 0.783% [at 0.756 µM]
viability change, negative = cytotoxic [15]: -1.71% [at 0.349 µM]
activity change, negative = inhibition [16]: 2.97% [at 0.435 µM]
activity change, negative = cytotoxicity [18]: 5.71% [at 0.349 µM]

FC(F)(F)c1ccc(Cl)cc1Cl
outcome [1]: inactive
outcome [2]: inactive
outcome [3]: inactive
outcome [4]: inactive
outcome [5]: inactive
outcome [6]: inactive
outcome [7]: inactive
outcome [8]: inactive
outcome [9]: inactive
Potency [10]: inactive
outcome [11]: inactive
outcome [12]: inactive
Potency [13]: inactive
activation [14]: 0.481% (active)
Potency [15]: inactive
Potency [16]: inactive

CCCCC/C=C/CC(=O)OC
outcome [1]: inactive
outcome [2]: inactive
outcome [3]: inactive
outcome [4]: inactive
outcome [5]: inactive
outcome [6]: inactive
outcome [7]: inactive
outcome [8]: inactive
outcome [9]: inactive
Potency [10]: inactive
outcome [12]: inactive
Potency [13]: inactive
Potency [14]: inactive
Potency [15]: inactive
Potency [16]: inactive
outcome [17]: inactive
Potency [18]: inactive

Cc1nc(C)nc(N2C[C@@H](C)N(c3ccnc([C@@H](C)O)n3)[C@@H](C)C2)n1
outcome [1]: inactive
outcome [2]: inactive
outcome [3]: inactive
outcome [4]: inactive
outcome [5]: inactive
outcome [6]: inactive
outcome [8]: inactive
outcome [9]: inactive
Potency [10]: inactive
outcome [12]: inactive
Potency [13]: inactive
Potency [14]: inactive
Potency [16]: inactive
outcome [17]: inactive
Potency [18]: inactive

From PubChem BioAssay (Tox21)
